According to PubChem BioAssay (NCATS):
Results filed as inconclusive are left out. The source made the active and inactive calls. Calls come from the whole dose curve; as a rule, active = well fitted curve in the direction sought with a large enough effect; inconclusive = small, poorly fitted or top-dose-only effect, or another doubt; inactive = no such curve, though single readings can be large; an effect the other way counts as inactive or inconclusive.

How the values were obtained:
CRL-7250 = normal cell line; assay: Cytotoxic Profiling of Annotated Libraries Using Quantitative High-Throughput Screening (AID 1296008); conditions: Five cell lines viability, CellTiter-Glo ATP luminescence, 48-72 h; max response: stronger effect = lower value; note: nearly all actives have a fitted effect of over 60% in size; for max response: % is set by controls: 0 for no effect and ±100 for the full control effect
In short: (§1)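 Cells exposed to compounds for 48 or 72 hr at 37 degrees Celsius. Viability read as ATP-coupled luminescence with CellTiter-Glo after 10 min at room temperature.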

HEK293 = assay: as above; conditions: Five cell lines viability, CellTiter-Glo ATP luminescence, 48-72 h; max response: stronger effect = lower value
In short: as §1

HaCat = assay: as above; conditions: Five cell lines viability, CellTiter-Glo ATP luminescence, 48-72 h; max response: stronger effect = lower value
In short: as §1

KB-3-1 = assay: as above; conditions: Five cell lines viability, CellTiter-Glo ATP luminescence, 48-72 h; max response: stronger effect = lower value
In short: as §1

NIH3T3 [1] = assay: as above; conditions: Five cell lines viability, CellTiter-Glo ATP luminescence, 48-72 h; max response: stronger effect = lower value
In short: as §1

HEK293T [2] = assay: qHTS assay to identify novel small-molecules to repurpose for Merkel cell carcinoma treatment (AID 1296009); conditions: MCC and control cell lines, CellTiter-Glo viability, 72 h; at 44.8 µM (top of the series) unless noted; note: nearly all actives have a fitted effect of over 60% in size
In short: (§2)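 Cells were incubated with compound for 72 hr at 37 degree celsius before CellTiter-Glo addition. Luminescence was normalized with no-cell wells as full cytotoxicity and DMSO as baseline.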

C33A = assay: Primary qHTS to identify gynecologic anti-cancer compounds using libraries of approved drugs and bioactive compounds (AID 1345084); conditions: Gynecologic cancer cell panel viability, ATPlite luminescence, 48 h; series mostly up to 57.5 µM; note: % is set by controls: 0 for no effect and ±100 for the full control effect; nearly all actives have a fitted effect of over 55% in size
In short: (§3)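 Luminescence from the ATPlite ATP-monitoring reagent indicates viable cell number; lower signal means cytotoxicity. Cells received compound 16 h after seeding and were exposed for 48 h across five concentrations.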

CAOV3 = assay: as above; conditions: Gynecologic cancer cell panel viability, ATPlite luminescence, 48 h; series mostly up to 57.5 µM
In short: as §3

Es-2 = assay: as above; conditions: Gynecologic cancer cell panel viability, ATPlite luminescence, 48 h; series mostly up to 57.5 µM
In short: as §3

HeLa = assay: as above; conditions: Gynecologic cancer cell panel viability, ATPlite luminescence, 48 h; series mostly up to 57.5 µM
In short: as §3

Hek293T [3] = assay: as above; conditions: Gynecologic cancer cell panel viability, ATPlite luminescence, 48 h, control line for the selectivity index; series mostly up to 57.5 µM
In short: as §3

JEG-3 = assay: as above; conditions: Gynecologic cancer cell panel viability, ATPlite luminescence, 48 h; series mostly up to 57.5 µM
In short: as §3

OV90 = assay: as above; conditions: Gynecologic cancer cell panel viability, ATPlite luminescence, 48 h; series mostly up to 57.5 µM
In short: as §3

CASKI = assay: as above; conditions: Gynecologic cancer cell panel viability, ATPlite luminescence, 48 h; series mostly up to 57.5 µM
In short: as §3

NIH3T3 [4] = assay: qHTS assay to identify novel small-molecules to repurpose for Merkel cell carcinoma treatment (AID 1296009); conditions: MCC and control cell lines, CellTiter-Glo viability, 72 h; at 44.8 µM (top of the series) unless noted; note: nearly all actives have a fitted effect of over 60% in size
In short: as §2

CCOC(=O)C(CCc1ccccc1)NC1CCCN2CCCC(C(=O)O)N2C1=O (stereo unspecified)
inactive: max response (CRL-7250) 2.69% | outcome (HEK293) | max response (HaCat) 1.44% | max response (KB-3-1) 2.78% | max response (NIH3T3 [1]) 0.311% | outcome (HEK293T [2]) | Potency (C33A) | Potency (CAOV3) | Potency (Es-2) | Potency (HeLa) | Potency (Hek293T [3]) | Potency (JEG-3) | Potency (OV90)

CSCC1OC(n2cnc3c(N)ncnc32)C(O)C1O (stereo unspecified)
inactive: outcome (CRL-7250) | outcome (HEK293) | max response (HaCat) 2.69% | outcome (KB-3-1) | max response (NIH3T3 [1]) -0.346% | outcome (HEK293T [2]) | Potency (C33A) | Potency (CAOV3) | outcome (CASKI) | Potency (Es-2) | Potency (HeLa) | Potency (Hek293T [3]) | Potency (JEG-3) | Potency (OV90)

Cc1ccccc1NC(=O)Nc1ccc(CN2C(=O)N([C@@H](CC(C)C)C(=O)N[C@@H](CC(=O)O)c3ccccc3)C(=O)C2(C)C)cc1
inactive: max response (CRL-7250) -13.5% | outcome (HEK293) | max response (HaCat) 3.16% | outcome (KB-3-1) | max response (NIH3T3 [1]) -0.819% | outcome (HEK293T [2]) | Potency (C33A) | outcome (CASKI) | Potency (Es-2) | Potency (HeLa) | Potency (Hek293T [3]) | Potency (JEG-3) | Potency (OV90)

COc1cccc(CNc2ccc(S(=O)(=O)Nc3nc4ccccc4s3)cc2)c1O
inactive: max response (CRL-7250) 0.252% | outcome (HEK293) | max response (HaCat) -8.64% | max response (KB-3-1) 7.86% | max response (NIH3T3 [1]) -2.92% | outcome (HEK293T [2]) | Potency (C33A) | Potency (CAOV3) | outcome (CASKI) | Potency (Es-2) | Potency (HeLa) | Potency (Hek293T [3]) | Potency (JEG-3) | Potency (OV90)

O=C1C[C@@]2(C(=O)N1)C(=O)N(Cc1ccc(Br)cc1F)C(=O)c1cccn12
inactive: max response (CRL-7250) -0.124% | outcome (HEK293) | max response (HaCat) -21% | max response (KB-3-1) 1.61% | max response (NIH3T3 [1]) 1.31% | outcome (HEK293T [2]) | Potency (C33A) | Potency (CAOV3) | outcome (CASKI) | Potency (Es-2) | Potency (HeLa) | Potency (Hek293T [3]) | Potency (JEG-3) | Potency (OV90)

CN(C)C(=O)C(O)C(Cc1ccccc1)NC(=O)c1cc2cc(Cl)ccc2[nH]1 (stereo unspecified)
inactive: outcome (CRL-7250) | outcome (HEK293) | max response (HaCat) -1.1% | max response (KB-3-1) 5.45% | max response (NIH3T3 [1]) -2.44% | outcome (HEK293T [2]) | Potency (C33A) | Potency (CAOV3) | outcome (CASKI) | Potency (Es-2) | Potency (HeLa) | Potency (JEG-3) | Potency (OV90)

COc1cc(/C=C/C(=O)O[C@H]2C[C@@H]3C(C(=O)O)=CO[C@@H](O[C@@H]4O[C@H](CO)[C@@H](O)[C@H](O)[C@H]4O)[C@@H]3[C@H]2C)ccc1O
inactive: outcome (CRL-7250) | outcome (HEK293) | max response (HaCat) 3.27% | outcome (KB-3-1) | max response (NIH3T3 [1]) 1.34% | outcome (HEK293T [2]) inactive [at 17.4 µM] | Potency (C33A) | outcome (CASKI) | Potency (Es-2) | Potency (HeLa) | Potency (Hek293T [3]) | Potency (JEG-3) | Potency (OV90)

CC(C)=C1C[C@@]2(C)C(=CC1=O)CC[C@@H](O)[C@@H]2C
inactive: max response (CRL-7250) -13.6% | outcome (HEK293) | max response (HaCat) -1.2% | max response (KB-3-1) 3.47% | max response (NIH3T3 [1]) -19.7% | outcome (HEK293T [2]) | Potency (C33A) | outcome (CASKI) | Potency (Es-2) | Potency (HeLa) | Potency (Hek293T [3]) | Potency (JEG-3) | Potency (OV90)

CC1(CO)CCCC2(C)C3COC(=O)C3=CC(O)C12 (stereo unspecified)
inactive: max response (CRL-7250) 1.03% | max response (HEK293) -8.01% | max response (HaCat) -5.37% | outcome (KB-3-1) | outcome (NIH3T3 [1]) | outcome (NIH3T3 [4]) | Potency (C33A) | Potency (CAOV3) | outcome (CASKI) | Potency (Es-2) | Potency (HeLa) | Potency (Hek293T [3]) | Potency (JEG-3) | Potency (OV90)

C=C1C[C@@]2(O)O[C@@]3(C[C@H]2C(C)C)[C@@H](C)CC[C@@H]13
inactive: outcome (CRL-7250) | max response (HEK293) -11.6% | max response (HaCat) -13.2% | max response (KB-3-1) 9.57% | outcome (NIH3T3 [1]) | outcome (NIH3T3 [4]) | Potency (C33A) | Potency (CAOV3) | outcome (CASKI) | Potency (Es-2) | Potency (HeLa) | Potency (Hek293T [3]) | Potency (JEG-3) | Potency (OV90)

CC(O)C1NC(=O)C2CCCN2C1=O (stereo unspecified)
inactive: max response (CRL-7250) 3.11% | outcome (HEK293) | max response (HaCat) -1.16% | outcome (KB-3-1) | max response (NIH3T3 [1]) -1.84% | outcome (HEK293T [2]) inactive [at 92 µM] | Potency (C33A) | Potency (CAOV3) | outcome (CASKI) | Potency (Es-2) | Potency (HeLa) | Potency (JEG-3) | Potency (OV90)

COC(=O)C1C(O)CCC2CN3CCc4c([nH]c5ccccc45)C3CC21 (stereo unspecified)
inactive: max response (CRL-7250) 2.68% | outcome (HEK293) | max response (HaCat) -7.68% | max response (KB-3-1) 9.41% | max response (NIH3T3 [1]) -7.25% | outcome (HEK293T [2]) | Potency (C33A) | Potency (CAOV3) | Potency (Es-2) | Potency (HeLa) | Potency (Hek293T [3]) | Potency (JEG-3) | Potency (OV90)
